An excerpt weighted towards active compounds, which were near 5.4% of everything screened.
FMDV antiviral = antivirals against foot and mouth disease virus | FMDV antiviral cell-based qHTS | Potency, µM (highest dose often 57.9 µM), hits mostly inhibitors | 410,000 compounds, 1.2% hits; calls by dose curve; tested in HEK293T cells; note: read-out not given here; nearly all actives have a fitted effect of over 45% in size
Marburg entry inh = inhibitors of Marburg virus binding or cell entry; Marburg virus pseudotyped entry inhibition, cell reporter; Potency, µM (top dose mostly 37.8 µM), most hits filed as inhibitors; 300,000 compounds, 1.8% hits; AID 540276; calls by dose curve; tested in HEK293 cells
VACV mCherry inh = vaccinia inhibition (mCherry reporter); Vaccinia virus mCherry reporter infection, fluorescence; Potency, µM (series often up to 36.5 µM), actives largely listed as inhibitors; AID 720579; 310,000 compounds, 0.63% hits; calls by dose curve; tested in A549 cells; note: nearly all actives have a fitted effect of over 35% in size
Sm TGR inh = blocks Schistosoma mansoni thioredoxin glutathione reductase | Q962Y6 | purified TGR, DTNB reduction, TNB absorbance 405 nm | Potency, µM (highest dose often 114 µM), usual class: inhibitors | 360,000 compounds, 3% hits | AID 485364; active = well fitted inhibition curve with a large enough effect; inconclusive = small, poorly fitted or top-dose-only effect; inactive = no such curve, though single readings can be large or run the other way; note: nearly all actives have a fitted effect of over 60% in size
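First, TGR (20 nM dispensed) and NADPH were mixed with compound. Second, a 15 min room-temperature incubation followed. Third, further NADPH and then DTNB were added to start the reaction. Finally, TNB absorbance was monitored kinetically.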
LASV entry inh = Lassa virus entry inhibition. Lassa virus pseudotype entry inhibition, cell reporter. Potency, µM (highest dose often 37.9 µM), actives largely listed as inhibitors. 300,000 compounds, 1.2% hits; calls by dose curve; tested in HEK293 cells; note: nearly all actives have a fitted effect of over 50% in size
VACV Venus inh = vaccinia inhibition (Venus reporter). Vaccinia virus Venus reporter expression, fluorescence. 330,000 compounds, 0.46% hits. Potency, µM (titrated, usually from 36.5 µM), actives largely listed as inhibitors. AID 720580; calls by dose curve; tested in A549 cells; note: nearly all actives have a fitted effect of over 30% in size
Large screens that a line does not name were inactive; ! = a repeat was not active.

O=C1C=CC(=O)N1c1ccccc1N1C(=O)C=CC1=O	FMDV antiviral inconclusive, Marburg entry inh inconclusive, LASV entry inh 11.2µM, VACV Venus inh inconclusive (no result: Sm TGR inh)
COc1ccc(N2C(=O)/C(=C/c3ccc(N(C)C)o3)C(=O)NC2=S)cc1	Sm TGR inh inconclusive (no result: Marburg entry inh, VACV mCherry inh, LASV entry inh, VACV Venus inh)
CCCCN1CCCc2cc(CN(CCCN3CCOCC3)C(=O)Nc3ccc(CC)cc3)ccc21	FMDV antiviral inconclusive (no result: Marburg entry inh)
COc1ccc(-c2nc3ccccn3c2Cl)cc1	FMDV antiviral inconclusive, Marburg entry inh inconclusive, LASV entry inh 3.55µM
C=CC(=O)N1C/C=C\C(c2ccc(OC)cc2)N(Cc2ccc(F)cc2)C(=O)C1 (stereo unspecified)	VACV mCherry inh inconclusive, VACV Venus inh 0.89µM (no result: Marburg entry inh, LASV entry inh)
O=C(NCc1ccco1)/C(=C/c1ccco1)NC(=O)c1ccco1	Sm TGR inh 25µM
CC(N)(COP(=O)(O)O)C(=O)O (stereo unspecified)	none (no result: Marburg entry inh, Sm TGR inh, LASV entry inh)
Cc1ccc(-c2cc(=O)c3cc(C)ccc3[nH]2)cc1	Marburg entry inh 8.2µM, LASV entry inh 14.6µM, VACV Venus inh inconclusive
Cc1cc(NC(=O)CCC(=O)N(Cc2cccs2)C(C(=O)NC2CCCC2)c2ccccc2)no1 (stereo unspecified)	FMDV antiviral inconclusive, Marburg entry inh 11.2µM (no result: VACV mCherry inh)
COc1ccccc1/C=C/CN1CCC(Oc2ccc(C(=O)N3CCCC3)cc2)CC1	none
CCOc1ccccc1-c1c2cc(O)c(=O)cc-2oc2cc(O)c(O)cc12	FMDV antiviral inconclusive, Marburg entry inh inconclusive, Sm TGR inh 45µM, LASV entry inh inconclusive (no result: VACV Venus inh)
Cc1ccc(C(=O)Nc2cccc([N+](=O)[O-])c2)cc1S(=O)(=O)Nc1ccc(NC(=O)c2ccccc2)cc1	Marburg entry inh inconclusive, LASV entry inh inconclusive
CN(C)C(=O)c1ccc(NC(=O)Cn2nnnc2-c2ccccc2F)cc1	none
CC1CCN(C(=O)c2cc(-c3ccc(Br)cc3)on2)CC1	Marburg entry inh inconclusive
Cc1cc(O)c(C(c2cccc(F)c2)N2CCC(C)CC2)c(=O)n1Cc1ccco1 (stereo unspecified)	Sm TGR inh 25µM (no result: Marburg entry inh)
CCN1CCC(N(Cc2ccc(F)cc2)C(=O)Nc2ccc(C)c(F)c2)CC1	none (no result: Marburg entry inh)
CCCCCc1c(C)c(C#N)c2nc3ccccc3n2c1-n1ccnc1C	none (no result: VACV mCherry inh, VACV Venus inh)
O=C(C1=C(O)C(=O)N(CCN2CCOCC2)[C@H]1c1cccnc1)c1cc2ccccc2o1	none (no result: FMDV antiviral, VACV mCherry inh, Sm TGR inh, LASV entry inh, VACV Venus inh)
COc1cccc(-c2ccnc(-n3ncc(C(=O)NCc4cccnc4)c3C3CC3)n2)c1	none (no result: Marburg entry inh, Sm TGR inh, LASV entry inh)
O=C(Nc1ccc(NC(=O)C2CC2)cn1)c1ccccc1	Marburg entry inh inconclusive, LASV entry inh 5.62µM
COC(=O)C1=Nc2ccccc2/C1=C\c1c(O)n(-c2ccc(OC)cc2)c(=O)[nH]c1=O	none
Brc1cc(Br)c[n+](CCc2ccccc2)c1	none (no result: FMDV antiviral, Marburg entry inh, Sm TGR inh, LASV entry inh)
COc1ccc(NC(=O)c2cncc(Br)c2)cc1S(=O)(=O)N1CCCCC1	FMDV antiviral 20µM, Marburg entry inh inconclusive, VACV mCherry inh inconclusive, LASV entry inh inconclusive
Cc1ccc(N2C(=O)c3cccc4c([N+](=O)[O-])ccc(c34)C2=O)c2cccnc12	FMDV antiviral inconclusive (no result: Marburg entry inh, VACV mCherry inh, LASV entry inh, VACV Venus inh)
O=C(C[n+]1cccc2cccc(O)c21)c1ccc(F)cc1	none (no result: FMDV antiviral, Marburg entry inh, Sm TGR inh, LASV entry inh)
COc1cc(OC)c(OC)cc1/C=N/NC(=O)c1cc(-c2cccn2C)n[nH]1	Sm TGR inh inconclusive (no result: VACV mCherry inh, VACV Venus inh)
O=C(CSc1ncn[nH]1)CSc1ncn[nH]1	Sm TGR inh 40µM
Clc1ccc(OCCN2CCCCC2)cc1Cl	Marburg entry inh inconclusive
C=C1C(=O)O[C@H]2[C@H]1[C@@H](O)CC(=C)[C@@H]1CC(=O)[C@@H](C)[C@H]21	FMDV antiviral 22.4µM, Marburg entry inh inconclusive, VACV mCherry inh inconclusive, Sm TGR inh 22.4µM, LASV entry inh inconclusive
Cc1ccc(NC(=O)CN(C)CC(=O)Nc2cccc(F)c2)cc1S(=O)(=O)N1CCCCCC1	FMDV antiviral 25µM, Marburg entry inh inconclusive, LASV entry inh inconclusive
CC(C)c1ccc(N2C(=O)CSC23C(=O)N(C)c2ccccc23)cc1 (stereo unspecified)	none (no result: Marburg entry inh)
O=C(Nc1ccc(N2CCOCC2)nc1)c1ccc(C(F)(F)F)cc1	FMDV antiviral 8.9µM, LASV entry inh inconclusive
O=C(CCCOc1ccccc1)Nc1ccc(Cl)c(S(=O)(=O)N2CCOCC2)c1	FMDV antiviral 28.2µM, Marburg entry inh inconclusive, LASV entry inh 17.8µM (no result: Sm TGR inh)

Screening results: PubChem BioAssay, National Center for Advancing Translational Sciences (NCATS)
